Records with an inconclusive call do not appear. A call without a number means that no potency is given here. Calls of active or inactive are those of the source. Calls follow the shape of the dose curve; as a rule, active = well fitted cell-killing curve with a large enough effect in the repeat runs; inconclusive = weak or mixed curves, or effect the other way; inactive = flat fitted curve, though single readings scatter.
Legend:
[1] = cAMP Responsive Elements (CRE) small molecule antagonists, cell-based qHTS assay: qHTS cell viability counter screen (AID 2060913); also: nearly all actives have a fitted effect of over 40% in size
Summary of the method: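 Viability of NKH477-stimulated (0.25 uM final) CRE-bla HEK293T cells is measured by CellTiter-Glo luminescence following 3 hrs compound exposure at 37 C.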

[2] = cAMP Responsive Elements (CRE) small molecule agonists, cell-based qHTS assay: qHTS cell viability counter screen (AID 2060914);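 also: viability read after 3 h of compound exposure; nearly all actives have a fitted effect of over 50% in size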
Summary of the method: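 CRE-bla HEK293T cells in 10% dialyzed FBS medium were exposed to compounds for 3 h at 37C after 18 h plating. CellTiter-Glo was then added in the same wells, and luminescence was read after 30 min at room temperature.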

Row | SMILES | Potency [1] | Potency [2]
1 | Nc1nc2c(ncn2COC(CO)CO)c(=O)[nH]1 | inactive | inactive
2 | N#Cc1ccc(C(=O)O)cc1 | inactive | inactive
3 | COc1ccc2c(c1)C(=O)N(CCc1ccc(S(=O)(=O)NC(=O)NC3CCCCC3)cc1)C(=O)C2(C)C | inactive | inactive
4 | CC(C)(N)C#N | inactive | inactive
5 | CCOc1ccc(C(=O)OCCN(CC)CC)cc1 | inactive | inactive
6 | Cc1cc(C)c(/C=C2\C(=O)Nc3ccccc32)[nH]1 | inactive | inactive
7 | OCCN1C[C@H](O)[C@@H](O)[C@H](O)[C@H]1CO | inactive | inactive
8 | COc1cc(N)c(Cl)cc1C(=O)NC1CCN(Cc2ccccc2)CC1 | inactive | inactive
9 | O=Cc1cccc([N+](=O)[O-])c1 | inactive | inactive
10 | Cc1cc(SC2=C(O)C[C@@](CCc3ccc(N)cc3)(C(C)C)OC2=O)c(C(C)(C)C)cc1CO | inactive | inactive
11 | CC(CCO)CC(C)(C)C (configuration not stated) | inactive | inactive
12 | c1ccc2c(c1)CCc1ccccc1N2 | inactive | inactive
13 | O=C(OCCc1ccccc1)c1ccccc1 | inactive | inactive
14 | Cc1cc(C)c(S(=O)(=O)O)cc1N=Nc1cc(S(=O)(=O)O)c2ccccc2c1O | inactive | inactive
15 | COc1ccccc1OCC(O)CN1CCN(CC(=O)Nc2c(C)cccc2C)CC1 (configuration not stated) | inactive | inactive
16 | CC1=C(/C=C/C(C)=C/C=C/C(C)=C/CO)C(C)(C)CCC1 | inactive | inactive

Row | SMILES | Potency [1] | Potency [2]
17 | CCCCCC(N)=O | inactive | inactive
18 | N#CCCN(CCO)CCO | inactive | inactive
19 | CC[N+]1(CC)CCC(=C(c2ccccc2)c2ccccc2)C1C (configuration not stated) | inactive | inactive
20 | C=C(C)[C@H]1CC=C(C)CC1 | inactive | inactive
21 | CCN(CC)CCOC(=O)C(c1ccccc1)C1CCCCC1 (configuration not stated) | inactive | inactive
22 | CCCCCCn1c(=O)c2c(ncn2C)n(C)c1=O | inactive | inactive
23 | CC(=O)c1ccc2c(c1)[C@H](NC(=O)c1ccc(F)cc1)[C@@H](O)C(C)(C)O2 | inactive | inactive
24 | C=C[Si](OC)(OC)OC | inactive | inactive
25 | CC(C)(O)c1ccccc1CC[C@@H](SCC1(CC(=O)O)CC1)c1cccc(/C=C/c2ccc3ccc(Cl)cc3n2)c1 | inactive | inactive
26 | NCCOCCO | inactive | inactive
27 | Cc1ccc([N+](=O)[O-])cc1S(=O)(=O)O | inactive | inactive
28 | CCC(COC(=O)CCS)(COC(=O)CCS)COC(=O)CCS | inactive | inactive
29 | CCOC(=O)CC(C(C)=O)C(C)=O | inactive | inactive
30 | CC[C@H]1CC[C@H](NCc2cc3c(cc2OC)[C@H]2C[C@H]2C(=O)N3C)[C@H](c2ccccc2)N1 | inactive | inactive
31 | CCOC(=O)C1=C(C)NC(C)=C(C(=O)OCC)C1c1ccccc1/C=C/C(=O)OC(C)(C)C | inactive | inactive
